The sample as a whole holds a higher share of hits than the screen did.
USP2a inh: blocks human ubiquitin-specific protease USP2a. O75604. USP2 core, Ub-CHOP2 coupled fluorogenic reporter, 485/531. Potency, µM (doses to about 38.3 µM), hits mostly inhibitors. 330,000 tested, 0.01% active
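USP2 core (10nM final) preincubated 30min RT with compound in 20mM Tris-HCl pH 8.0, 2mM CaCl2, 2mM beta-mercaptoethanol, 0.05% CHAPS; 25nM Ub-CHOP2 plus 25nM reporter substrate added, fluorescence (Ex485/Em531) read after 60min.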
ClpP mod: qHTS Assay for Activators of ClpP; Potency, µM (top dose mostly 57.5 µM); ATP-dependent Clp protease proteolytic subunit (Bacillus subtilis (strain 168)), P80244; purified B. subtilis ClpP, FRET peptide cleavage, 20 min; 340,000 tested, 1.9% active; active = well fitted falling curve with a large enough effect; inconclusive = small, poorly fitted or top-dose-only effect; inactive = no such curve, though single readings can be large or run the other way; also: the source files actives as falling curves though it sought activators and does not explain the sign; nearly all actives have a fitted effect of over 65% in size
Target sequence (P80244 whole entry, looked up): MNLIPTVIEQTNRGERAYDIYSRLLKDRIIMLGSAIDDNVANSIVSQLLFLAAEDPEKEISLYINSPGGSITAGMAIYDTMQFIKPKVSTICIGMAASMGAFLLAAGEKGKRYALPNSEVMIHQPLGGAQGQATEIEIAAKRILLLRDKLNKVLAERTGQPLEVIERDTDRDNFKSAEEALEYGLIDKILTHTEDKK
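Buffer: 100 mM Tris/HCl pH8, 100 mM KCl, 0.05% low protease BSA, 2.5% glycerol, 0.01% Tween-20. ClpP 10 microg/mL final; 20 min RT; delta FRET normalized to ADEP and DMSO controls.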
a7 integrin act: activators of alpha7 integrin expression for muscular dystrophy | Potency, µM (highest dose often 38.3 µM), usual class: activators | alpha7betagal myoblasts, beta-gal FDG fluorescence, 48 h | 350,000 tested, 0.064% active; also: nearly all actives have a fitted effect of over 60% in size
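alpha7betagal+/- myoblasts (passage 13, 250/well) treated 48 h at 37C with compounds at 1:260 dilution of DMSO stock. Lysed, then beta-galactosidase activity read as FDG fluorescence (ex 480/em 540) after 30 min, with pre-read for autofluorescence.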
Eya2 phos inh: inhibitors of human Eya2 phosphatase activity; O00167; recombinant Eya2, OMFP fluorescence dephosphorylation (OMFP is methylfluorescein phosphate); Potency, µM (top dose mostly 76.9 µM), actives largely listed as inhibitors; 330,000 tested, 0.006% active
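Eya2 protein (added as 0.2 uM solution) was preincubated with compound for 10 min at ambient temperature in 50 mM HEPES pH 7.5, 50 mM NaCl, 5 uM MgCl2, 0.05% BSA, 1 mM DTT. OMFP (added at 50 uM) then reacted 10 min; fluorescence read at 485/525 nm.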
p53 reactivation: re-activators of mutant p53; H1299 p53-A138V BP100-luciferase reporter, luminescence, 24 h; Potency, µM (titrated, usually from 92.2 µM), usual class: activators; 320,000 tested, 0.063% active; AID 504706; also: nearly all actives have a fitted effect of over 45% in size
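H1299 (p53-null), stable ts p53-A138V + BP100-Luc; 1000 cells/well, Opti-MEM/10% FBS; cpd 4 pt, 1:5; 24 h, 37 deg C, 5% CO2; detection reagent 10 min RT; luminescence.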
MmCpn inh: blocks the Methanococcus maripaludis chaperonin Mm-Cpn | purified Mm-Cpn ATPase, ADP Transcreener TR-FRET | Potency, µM (doses to about 76.9 µM), actives largely listed as inhibitors | 330,000 tested, 0.031% active; also: nearly all actives have a fitted effect of over 80% in size
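Eu-cryptate anti-ADP/ADP-d2 competition gives a ratio inversely related to ADP. Enzyme at 25 nM was pre-exposed to compound for 10 min, then given 10 uM ATP for 30 min, 37°C throughout.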
Hits are given with their value; . = inactive; ? = inconclusive; / = no result given; ! = a repeat was not active. Unless noted, calls follow the shape of the dose curve; as a rule, active = well fitted curve in the direction sought with a large enough effect; inconclusive = small, poorly fitted or top-dose-only effect, or another doubt; inactive = no such curve, though single readings can be large; an effect the other way counts as inactive or inconclusive.

SMILES	USP2a inh	ClpP mod	a7 integrin act	Eya2 phos inh	p53 reactivation	MmCpn inh
COc1cc2[nH]c(=O)n(Cc3ccc(C(=O)NCc4ccccc4)cc3)c(=O)c2cc1OC	/	.	/	/	/	/
Cc1ccccc1NS(=O)(=O)c1ccc(OCC(=O)N2CCCC2)cc1	.	28.2µM	.	.	.	.
O=C(NCc1ccccc1Cl)NCc1noc2ccccc12	/	.	/	/	/	/
Cc1nc2cccnc2n1C1CCN(S(=O)(=O)c2ccc(C(C)C)cc2)CC1	/	.	/	/	/	/
O=C1C2C3C=CC(C3)C2C(=O)N1c1ccc(-c2nc3ccccc3o2)cc1 (centres undefined)	.	6.31µM	.	.	/	.
CCCc1cc2c(c(NC(C)=O)n1)c(=O)oc1ccccc12	.	32µM	.	.	.	.
Cc1cc(C)n(CC(O)Cn2c(C)c(C)c3ccccc32)n1 (centres undefined)	.	32µM	.	.	.	.
COc1ccccc1CNc1ncnc2c1c(-c1ccccc1)cn2-c1ccc(Br)cc1	/	.	/	/	/	/
Cc1ccc(S(=O)(=O)c2nnn3c2nc(NCc2ccc(F)cc2)c2sccc23)cc1	/	.	/	/	/	/
COc1ccc(NC(=O)CSc2nnc(-c3ccccc3Cl)n2Cc2ccco2)c(OC)c1	?	.	.	.	.	.
CC1CC(C)(C)CC2(C1)NC(=S)N(c1ccccc1)N2 (centres undefined)	.	15.8µM	?	.	.	.
CCOC(=O)C1CCCN(C(=O)Cn2nc(C)n3c(cc4c(OC)cccc43)c2=O)C1 (centres undefined)	.	.	.	.	.	.
COC(=O)c1ccc(NC(=O)C2CC2)o1	.	14µM	.	.	.	.
COc1ccc(-c2cc([C@H]3[C@H]4C=CC[C@@H](C)[C@@H]4C(=O)N3Cc3ccccc3)ccc2F)cc1	.	?	.	.	.	.
CCCCNC(=O)CN1C(=O)c2c(c3ccccc3n2C)C1c1ccc(OC)cc1 (centres undefined)	/	31.6µM	/	/	/	/
CC(C)(C)c1csc(NC(=O)Cc2cccs2)n1	.	.	.	.	.	.
Cc1ccccc1Nc1c(-c2ccc(Br)o2)nc2ccc(Cl)cn12	/	28.2µM	/	/	/	/
CCc1nnc(N2C(=O)c3cccc4cccc(c34)C2=O)s1	.	16µM	.	.	.	.
CCN(C(=O)COc1ccc(C)nc1[N+](=O)[O-])C1CCS(=O)(=O)C1 (centres undefined)	.	10µM	.	.	.	.
CCCCCCCCN(CCCCCCCC)c1ccc(/C=C/c2ccnc3ccccc23)cc1	/	.	/	/	/	/
CCCCCCNc1cc2n(c(=O)n1)CCc1cc(OC)c(OC)cc1-2	.	16µM	?	.	.	.
Nc1nc[nH]c(=O)c1N	/	.	/	/	/	/
COc1ccc(-n2c(SCC(=O)Nc3ccccc3OC)nc(O)cc2=O)cc1	.	35.5µM	.	.	.	.
CN1c2ccccc2-c2nc3ccccc3n2C1c1ccncc1 (centres undefined)	.	20µM	.	.	.	.
COC(=O)COc1cc(C)cc2oc(=O)c(CC(=O)OC)c(C)c12	.	14.1µM	.	.	.	.
SMILES	USP2a inh	ClpP mod	a7 integrin act	Eya2 phos inh	p53 reactivation	MmCpn inh
S=c1[nH]nc(Cn2cnc3ccccc32)n1-c1ccccc1	.	.	8.91µM	.	.	.
O=C(N/N=C/C(Cl)=C/c1ccccc1)c1cnccn1	.	.	.	.	?	.
CCCCNC(=O)COC(=O)c1ccc(Cl)c(S(N)(=O)=O)c1	.	14µM	.	.	.	.
Cc1oc2c(CN(C)C)c(O)ccc2c(=O)c1-c1cscn1	.	25.1µM	.	.	.	.
CCOCCCNC(=O)C(c1ccc(Cl)cc1)N(Cc1ccc2c(c1)OCO2)C(=O)c1ccccc1O (centres undefined)	/	.	/	/	/	/
CSCCC(NC(=O)c1ccco1)C(=O)O (centres undefined)	.	.	.	.	.	.
CCCCNc1nc2c(S(=O)(=O)c3ccc(C)c(C)c3)nnn2c2ccsc12	/	28.2µM	/	/	/	/
COc1cc2c(cc1OC)-c1cc(NC3CCCCCCC3)nc(=O)n1CC2	.	?	.	.	.	.
Oc1[nH]c2ccccc2c1N=Nc1ccccc1	?	/	.	.	28µM	.
O=C(Nc1ccc(OC(F)(F)F)cc1)Nc1cccc([N+](=O)[O-])c1	.	.	.	.	35µM	.

Screening results (PubChem BioAssay)
